A short description of assay [1]: qHTS drug screen for cell cycle checkpoint inhibitors in PARPi-resistant BRCA-mutant ovarian cancer cell lines. (AID 1963452; calls by dose curve). The note with it: PEO1/OlaR viability, CellTiter-Glo luminescence, 96 h, stronger effect = lower value. The procedure, abridged: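 PEO1, PEO4 and PEO1/OlaR ovarian cancer cells, 600 per well, exposed 96 h at 37C to a dilution series. Viability read by CellTiter-Glo luminescence, normalized to DMSO and empty wells; activity summarized as Z-AUC.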

Assay [2] in a line: qHTS profiling for inhibitors of Plasmodium falciparum proliferation (AID 504749). Also: nearly all actives have a fitted effect of over 60% in size. Also: potency is read from the fitted curve at half-maximal effect.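 As to activity, negative = inhibition: 0% = DMSO vehicle and full inhibition = artemisinin control.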 The note with it: P. falciparum in erythrocytes, SYBR Green DNA, 72 h. The procedure, abridged:
(§1)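 In a 72 h erythrocytic culture (37 C, humidified, 5% CO2) at 2.5% hematocrit and 0.3% starting parasitemia, compounds were tested; SYBR Green I in detergent lysis buffer stained parasite DNA overnight.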

A further assay relates to 3D7. The assay is described as above. The note with it: P. falciparum in erythrocytes, SYBR Green DNA, 72 h; series mostly up to 28.7 µM. The gist of the method:
as §1

For a further assay, the system named is 7G8. The description is as above. The note with it: P. falciparum in erythrocytes, SYBR Green DNA, 72 h; series mostly up to 28.7 µM. The procedure, abridged: as §1
For another assay, the system named is AA1029. The assay is described as above. The note with it: P. falciparum in erythrocytes, SYBR Green DNA, 72 h; series mostly up to 28.7 µM. The gist of the method: as §1
A further assay deals with AS120. The description is as above. The note with it: P. falciparum in erythrocytes, SYBR Green DNA, 72 h; series mostly up to 28.7 µM. The gist of the method:
as §1

In another assay the test system is ATS189. The assay is described as above. The note with it: P. falciparum in erythrocytes, SYBR Green DNA, 72 h; series mostly up to 28.7 µM. The gist of the method: as §1
For assay [3], the target named is Nuclear receptor subfamily 1 group I member 2 (Homo sapiens) (UniProt O75469). Briefly: Dual reporter qHTS for agonist of Pregnane X Receptor (hPXR) against the NCATS DSHEA and TCM libraries: Luminescence readout (AID 1920059). Also: potency is read from the fitted curve at half-maximal effect. Conditions: hPXR dual reporter cells, luciferase luminescence agonist; series mostly up to 40 µM. The gist of the method: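 Luminescent PXR reporter read (ONE-Glo) after a CellTiter-Fluor viability read, following 24 h, 37C treatment of HepG2 cells stably carrying hPXR-Luc.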
Sequence of Nuclear receptor subfamily 1 group I member 2 (Homo sapiens) (O75469 whole entry, looked up): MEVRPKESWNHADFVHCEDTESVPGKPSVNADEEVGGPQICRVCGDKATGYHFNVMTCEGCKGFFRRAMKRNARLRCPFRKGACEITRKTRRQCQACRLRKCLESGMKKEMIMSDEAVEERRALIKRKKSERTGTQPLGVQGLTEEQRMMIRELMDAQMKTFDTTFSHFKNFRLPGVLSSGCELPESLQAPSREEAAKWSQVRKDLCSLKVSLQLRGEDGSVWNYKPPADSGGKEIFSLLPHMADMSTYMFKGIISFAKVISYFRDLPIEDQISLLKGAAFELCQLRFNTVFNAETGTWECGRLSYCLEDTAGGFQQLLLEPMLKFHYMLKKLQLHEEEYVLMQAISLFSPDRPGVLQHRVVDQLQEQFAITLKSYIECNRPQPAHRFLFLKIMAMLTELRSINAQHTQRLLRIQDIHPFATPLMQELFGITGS

For assay [4] the target is unchanged. As to the kind of experiment: Dual reporter qHTS for antagonist of Pregnane X Receptor (hPXR) against the NCATS DSHEA and TCM libraries: Luminescence Readout (AID 1920060). Also: 0% is about no effect. Conditions: hPXR dual reporter cells, luciferase luminescence, antagonist mode; series mostly up to 40 µM. The gist of the method:
(§2)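 In antagonist mode, 2 uM rifampicin was added to hPXR-Luc HepG2 cells alongside test substances, incubated 24 h at 37 C; luminescence gave reporter activity, and CellTiter-Fluor fluorescence (405/540 nm) gave viability.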

Assay [5] in a line: Dual reporter qHTS for antagonist of Pregnane X Receptor (hPXR) against the NCATS DSHEA and TCM libraries: Fluorescence Readout (AID 1920061). Also: 0% is about no effect. The note with it: PXR dual reporter cells, antagonist mode; series mostly up to 40 µM. The gist of the method:
as §2

Where [6] appears, read: measured here: PEO1 parental Z-AUC.
Setting [7] is: at 28.7 µM (top of the series), parasite line A.
Setting [8] is: at 28.7 µM (top of the series), parasite line B.
Where [9] appears, read: at 12.8 µM (top of the series), parasite line A.
Where [10] appears, read: at 12.8 µM (top of the series), parasite line B.

Results on 22 compounds are retold here after PubChem BioAssay (NCATS).

Records with an inconclusive call do not appear. Active and inactive are the calls of the source. Unless noted, calls follow the shape of the dose curve; as a rule, active = well fitted curve in the direction sought with a large enough effect; inconclusive = small, poorly fitted or top-dose-only effect, or another doubt; inactive = no such curve, though single readings can be large; an effect the other way counts as inactive or inconclusive.

For the compound `COc1cc(C)c(/C=C/C(C)=C/C=C/C(C)=C/C(=O)O)c(C)c1C`, the Z-AUC in assay [1] is 0.967 (inactive); in [1] (setting [6]) it was 0.941; in assay [1] (measured here: PEO4 Z-AUC) it was 1.13. In addition, the activity, negative = inhibition was -5.12% (inactive) in assay [2] (setting [7]) and -0.604% (inactive) in assay [2] (setting [8]). Further, the Potency result in the assay on 3D7, with 7G8, in the assay on AA1029, with AS120 and in the assay on ATS189 was “inactive” in each case.

`CCCCC[C@H](O)/C=C/[C@H]1[C@H](O)CC(=O)[C@@H]1CCCCCCC(=O)O`: the Z-AUC in assay [1] is -0.83 (inactive); in assay [1] (setting [6]) it was -0.667; in assay [1] (measured here: PEO4 Z-AUC), -0.531.

Consider `CC/C=C\C/C=C\C/C=C\C/C=C\C/C=C\CCCC(=O)O`, for which the Potency result (in assay [3]; in the assay with 3D7; in the assay on AA1029; in the assay on AS120; in the assay on ATS189) was “inactive” throughout. Besides, the outcome in assay [4] and in [5] was inactive. In addition, the activity, negative = inhibition in assay [2] (setting [7]) is -4.56% (inactive); in [2] (setting [8]), -6.54% (inactive).

On to `COc1ccc([C@@H]2CC(=O)c3c(O)cc(O[C@@H]4O[C@H](CO[C@@H]5O[C@@H](C)[C@H](O)[C@@H](O)[C@H]5O)[C@@H](O)[C@H](O)[C@H]4O)cc3O2)cc1O`, for which the Z-AUC in assay [1] was -0.188 (inactive); in [1] (setting [6]) it was 0.305; in assay [1] (measured here: PEO4 Z-AUC), 0.67.

Turning to `COC1=C(OC)C(=O)C(C/C=C(\C)CC/C=C(\C)CC/C=C(\C)CC/C=C(\C)CC/C=C(\C)CC/C=C(\C)CC/C=C(\C)CC/C=C(\C)CC/C=C(\C)CCC=C(C)C)=C(C)C1=O`, the Potency entry (in [3]; in the assay on 3D7; in the assay with 7G8; in the assay on AA1029; with AS120; in the assay on ATS189) was “inactive” in each case. In addition, the compound was classed as inactive in [4] and in [5]. Further, the Z-AUC is -0.238 (inactive) in assay [1], -0.0279 in assay [1] (setting [6]) and 0.209 in assay [1] (measured here: PEO4 Z-AUC). For the same compound, the activity, negative = inhibition was -2.4% (inactive) in assay [2] (setting [7]) and 5.89% (inactive) in assay [2] (setting [8]).

As for `CN(C)CCOc1ccc(/C(=C(/CCCl)c2ccccc2)c2ccccc2)cc1`, the Z-AUC is 0.623 (inactive) in [1], 0.97 in assay [1] (setting [6]) and 0.656 in assay [1] (measured here: PEO4 Z-AUC). The results for the activity, negative = inhibition in assay [2] (setting [7]) and in assay [2] (setting [8]) were -4.58% (inactive) and -0.289% (inactive), respectively. Moreover, the Potency result in the assay with 3D7, in the assay with AA1029, in the assay on AS120 and in the assay with ATS189 was “inactive” each time.

For `CC(=O)NCCCS(=O)(=O)O`, the Z-AUC in assay [1] is 1.02 (inactive); in [1] (setting [6]) it was 1.45; in assay [1] (measured here: PEO4 Z-AUC), 1.03. For the same compound, the activity, negative = inhibition in assay [2] (setting [7]) was 2.58% (inactive); in assay [2] (setting [8]), 11.9% (inactive). Also, the Potency entry in the assay on 3D7, in the assay with 7G8, in the assay on AA1029, with AS120 and with ATS189 was “inactive” throughout.

For the compound `CO[C@H]1O[C@@H]2O[C@@]3(C)CC[C@H]4[C@H](C)CC[C@@H]([C@H]1C)[C@@]24OO3`, the Z-AUC in [1] was -0.105 (inactive); in [1] (setting [6]) it was 0.613; in assay [1] (measured here: PEO4 Z-AUC) it was 0.87.

With `CCOC(=O)C1=C(COCCN)NC(C)=C(C(=O)OC)C1c1ccccc1Cl` (centres undefined), the activity, negative = inhibition in assay [2] (setting [7]) was -0.523% (inactive); in assay [2] (setting [8]), -8.98% (inactive). The Potency entry in the assay on 3D7, in the assay on AA1029 and with AS120 was “inactive” each time. Further, the Potency in the assay with 7G8 is 11.2 µM (active).

Take `Cc1ncc(C[n+]2csc(CCO)c2C)c(N)n1`: the Potency result (in assay [3]; with 3D7; with 7G8; in the assay on AA1029; with AS120; in the assay with ATS189) was “inactive” in each case. For the same compound, the compound was called inactive in [5]. In addition, the activity, negative = inhibition in assay [2] (setting [9]) was 5.7% (inactive); in assay [2] (setting [10]), 7.59% (inactive).

On to `CC[C@H](CC[C@@H](C)[C@H]1CC[C@H]2[C@@H]3CC=C4C[C@@H](O)CC[C@]4(C)[C@H]3CC[C@]12C)C(C)C`, for which the Potency result in assay [3] was “inactive”. The compound was classed as inactive in assay [4] and in assay [5]. For the same compound, the Z-AUC is 0.987 (inactive) in assay [1], 0.643 in assay [1] (setting [6]) and 0.776 in assay [1] (measured here: PEO4 Z-AUC).

As to `Oc1ccc(/C=C/c2cc(O)cc(O)c2)cc1`, in assay [3], the Potency was 31.6 µM (active). The call in assay [4] and in assay [5] was inactive. Moreover, the Z-AUC in assay [1] was 0.778 (inactive); in assay [1] (setting [6]), 1.04; in [1] (measured here: PEO4 Z-AUC), 0.679.

As to `Oc1cccc(O)c1O`, the Potency result (in assay [3]; in the assay with AA1029) was “inactive” each time. Moreover, the call in assay [4] and in assay [5] was inactive. Moreover, the activity, negative = inhibition in assay [2] (setting [7]) is -26.1% (inactive); in assay [2] (setting [8]), -8.69% (inactive).

Take `C=CC[N+]1([C@H]2C[C@H]3[C@@H]4CC[C@H]5C[C@H](O)[C@@H](N6CCOCC6)C[C@]5(C)[C@H]4CC[C@]3(C)[C@H]2OC(C)=O)CCCC1`: the Z-AUC was 1.19 (inactive) in [1], 1.23 in [1] (setting [6]) and 0.984 in assay [1] (measured here: PEO4 Z-AUC). Further, the Potency entry in the assay on 3D7 is “inactive”. In the assay on AA1029, the Potency is 11.2 µM (active).

In the case of `CN=C1C=CC(=C(c2ccc(N(C)C)cc2)c2ccc(N(C)C)cc2)C=C1`, the Potency in [2] (parasite line A) was 0.562 µM (active); in assay [2] (parasite line B), 0.398 µM (active); in the assay with 3D7, 0.708 µM (active); in the assay on 7G8, 0.282 µM (active); with AA1029, 0.708 µM (active); in the assay with AS120, 1 µM (active). For the same compound, in the assay on ATS189, the Potency is 0.447 µM (active).

In the case of `Cn1cc(NC(=O)c2cc(NC(=O)c3cc(NC=O)cn3C)cn2C)cc1C(=O)NCCC(=N)N`, the Potency was 8.91 µM (active) in [2] (parasite line A); 11.2 µM (active) in assay [2] (parasite line B); 10 µM (active) in the assay with 3D7; 0.316 µM (active) in the assay with 7G8; 7.08 µM (active) in the assay with AA1029; 7.08 µM (active) in the assay with AS120. In addition, in the assay with ATS189, the Potency is 11.2 µM (active).

Consider `CCCOc1cc(N)ccc1C(=O)OCCN(CC)CC`, for which the activity, negative = inhibition was -3.32% (inactive) in assay [2] (setting [9]) and 4.44% (inactive) in assay [2] (setting [10]). Moreover, the Potency entry in the assay with 3D7, in the assay on 7G8, in the assay on AA1029, in the assay on AS120 and with ATS189 was “inactive” in each case.

Take `COc1ccc(C(=O)CCC(=O)O)c2ccccc12`: the activity, negative = inhibition was 16.4% (inactive) in assay [2] (setting [7]) and 8.35% (inactive) in [2] (setting [8]). Further, the Potency result in the assay with 3D7, with 7G8, in the assay on AA1029, in the assay with AS120 and in the assay with ATS189 was “inactive” in each case.

Regarding `OCl`, the activity, negative = inhibition in assay [2] (setting [7]) is 10.5% (inactive); in assay [2] (setting [8]) it was 2% (inactive). Further, the Potency entry in the assay on 3D7, in the assay on 7G8, in the assay with AA1029, in the assay with AS120 and in the assay on ATS189 was “inactive” in each case.

Take `CC(=O)N=c1sc(S(N)(=O)=O)nn1C`: the values for the activity, negative = inhibition in [2] (setting [9]) and in assay [2] (setting [10]) were -0.509% (inactive) and -5.64% (inactive), respectively. Besides, the Potency entry in the assay with 3D7, with 7G8, in the assay with AA1029, in the assay on AS120 and in the assay on ATS189 was “inactive” each time.

As for `OB(O)O`, the activity, negative = inhibition in [2] (setting [7]) is 8.7% (inactive); in assay [2] (setting [8]) it was 9.31% (inactive). Moreover, the Potency result in the assay with 3D7, in the assay with 7G8, in the assay on AA1029, with AS120 and with ATS189 was “inactive” each time.

On to `COC(=O)C(CN)c1c[nH]c2ccc(OC)cc12` (centres undefined), for which the activity, negative = inhibition is -3.75% (inactive) in assay [2] (setting [7]) and -2.84% (inactive) in assay [2] (setting [8]). In addition, the Potency result with 3D7, with 7G8, in the assay with AA1029, in the assay with AS120 and with ATS189 was “inactive” in each case.
